Data: PubChem BioAssay (EPA / NIEHS)
The source made the active and inactive calls. Rule for the calls: active = hit-call score of the fitted dose curve at least 0.9, where 1 is the maximum; inactive = score below 0.9.

Test: ATG_NFI_CIS: Attagene CIS-FACTORIAL HepG2 Assay for human Nuclear Factor I (NFI) (AID 2282989)
Settings: HepG2 cis-regulatory reporter, NFI response element transcription; actives raise or lower the signal
Protocol: ATG_CIS is a cell-based, multiplexed-readout assay that uses HepG2, a human liver cell line, with measurements taken at 24 hours after chemical dosing in a 24-well plate.ATG_NFI_CIS is one of 52 assay component(s) measured or calculated from the ATG_CIS assay. It is designed to make measurements of mRNA induction, a form of inducible reporter, as detected with fluorescence intensity signals by Reverse transcription polymerase chain reaction (RT-PCR) and Capillary electrophoresis technology.Data from the assay component ATG_NFI_CIS was analyzed into 1 assay endpoint. This assay endpoint, ATG_NFI_CIS, was analyzed with bidirectional fitting relative to DMSO as the negative control and baseline of activity. Using a type of inducible reporter, measures of mRNA for gain or loss-of-signal activity can be used to understand the reporter gene at the transcription factor-level as they relate to the gene NFIA. Furthermore, this assay endpoint can be referred to as a primary readout, because this assay has produced multiple assay endpoints where this one serves a reporter gene function. To generalize the intended target to other relatable targets, this assay endpoint is annotated to the dna binding intended target family, where the subfamily is nuclear factor I.
Human liver HepG2 cells are transiently transfected with multiple reporter transcription units (MRTUs) in 6-well plates using FuGene 6 reagent (Roche; 3 ml FuGene/1 mg DNA). The MRTU constructs are regulated by a cis-regulating element (promoter). […] A major difference between the CIS and TRANS system is that in CIS activities of endogenous TFs are measured, whereas the TRANS assay evaluates changes in activities of exogenous, chimeric NR-Gal4 proteins. […] At the end of 24 hour incubation, total RNA was isolated using TriZol reagent (Invitrogen). The isolated RNA is then reverse-transcribed using oligo(dT) primer and Mo-MLV reverse transcriptase (Invitrogen) with DNAse I (Ambion) treatment for 30 min. The one-tenth of the produced cDNA was amplified by PCR using Taq DNA polymerase (Invitrogen) and two reporter sequence-specific primers. The PCR products were fluorescently labeled by primer extension with 6-arboxyfluorescein (6-FAM) 5'-labeled reporter sequence-specific primer (2 min at 95 C, 20 s at 68 C and 10 min at 72 C) and these products were digested with 5U of HpaI (New England Biolabs) for 2h at 37 C. The fragments were purified using Qiaquick PCR columns (Qiagen), analyzed on an ABI 3130xL genetic analyzer (Applied Biosystems) with peak positions identified by using a set of X-rhodamine (ROX)-labeled MapMarker1000 molecular weight standards (BioVentures). The raw capillary electrophoresis data was processed using Attagraph software (Attagene).

| SMILES | outcome | AC50 |
| --- | --- | --- |
| C=C(C#N)C(=O)OCC | inactive |  |
| CC[N+](C)(CC)CC | inactive |  |
| CN1C(=O)c2ccccc2C1=O | inactive |  |
| C=C1CC[C@H](O)C/C1=C/C=C1\CCC[C@]2(C)[C@@H]([C@H](C)/C=C/[C@H](C)C(C)C)CC[C@@H]12 | inactive |  |
| CCCCCCCCCCCCCC(=O)OCC(O)CO (stereo not given) | inactive |  |
| O=C(c1ccccc1)C(O)c1ccccc1 (stereo not given) | inactive |  |
| C=C[Si]1(C)O[Si](C)(C=C)O[Si](C)(C=C)O[Si](C)(C=C)O1 (stereo not given) | inactive |  |
| CCCCSCCCC | inactive |  |
| CCOc1ccc(N=Nc2ccc(C=Cc3ccc(N=Nc4ccc(OCC)cc4)cc3S(=O)(=O)O)c(S(=O)(=O)O)c2)cc1 | inactive |  |
| BrCc1cccc(Oc2ccccc2)c1 | inactive |  |
| CCc1cc(Cc2cc(CC)cc(C(C)(C)C)c2O)c(O)c(C(C)(C)C)c1 |  | 13.5 µM (active) |
| O=CN1CCOCC1 | inactive |  |
| CCCC1O[C@@H]2C[C@H]3[C@@H]4CCC5=CC(=O)C=C[C@]5(C)[C@H]4[C@@H](O)C[C@]3(C)[C@]2(C(=O)CO)O1 (stereo not given in full) | inactive |  |
| CCc1ccc(O)c(OC)c1 | inactive |  |
| CCCCCCCCCCCCCCN(CCO)CCO |  | 17.2 µM (active) |
| CC(=O)C1(C)CC2=C(CCCC2(C)C)CC1C (stereo not given) |  | 187 µM (active) |
| CC(=O)O[C@@H]1CC2CCC1(C)C2(C)C (stereo not given in full) | inactive |  |
| FC(F)(F)COCC(F)(F)F | inactive |  |
| C=C(C)[C@H]1CC=C(C)C(=O)C1 | inactive |  |
| CCCCN(CCCC)C(=O)N(CCCC)CCCC |  | 60.3 µM (active) |

| SMILES | outcome | AC50 |
| --- | --- | --- |
| ClC(c1ccccc1)(c1ccccc1)c1ccccc1 | inactive |  |
| O=P(O)(O)O | inactive |  |
| CCCCCc1ccco1 | inactive |  |
| O=C(O)CCCCCCCCCCCC(=O)O | inactive |  |
| CSCCC=O | inactive |  |
| CC(=O)O[C@@H]1C[C@@H]2CC[C@@]1(C)C2(C)C | inactive |  |
| O=C1CCCC=CCCCCCCCCCC1 | inactive |  |
| Nc1ccccc1[N+](=O)[O-] | inactive |  |
| C=C(C)[C@@H]1CC=C(C)C(=O)C1 | inactive |  |
| O=C1c2ccccc2C(=O)c2c(O)ccc(O)c21 | inactive |  |
| C[Si]1(C)O[Si](C)(C)O[Si](C)(C)O1 | inactive |  |
| C1CCOC1 | inactive |  |
| COC(C)(C)CC(C)=O | inactive |  |
| Cc1ncc([N+](=O)[O-])n1CCO | inactive |  |
| CC(C)Nc1nc(N)nc(Cl)n1 | inactive |  |
| OCc1cccc(Oc2ccccc2)c1 | inactive |  |
| CCCCCCC(C)(C)S | inactive |  |
| O=C(CS)OCCOC(=O)CS | inactive |  |
| CCC(C)=O | inactive |  |
| CCOC(=O)CN | inactive |  |
